In PubChem BioAssay:
Calls of active or inactive are those of the source. Unless noted, how the calls were made is not given here.

Legend:
[1] = tested on: Wnt5a (protein binding on small-molecule microarray); experiment: small molecules binding Wnt5a protein – biophysical, small-molecule microarray, 635/667 nm fluorescence, primary screen (AID 1142); details: 635 nm fluorescence, higher = more signal;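 further: fluorescence read at 667 nm with signal to noise per printed feature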
[2] = ATP-based viability of Huh7 replicon cells – cell-based, CellTiter-Glo luminescence, basal, 48 h, cytotoxicity control for HCV replication inhibitor project, primary screen (AID 1143); details: higher = more signal, called active from +8 up or from −8 down;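 further: Huh7 hepatoma cells carrying a hepatitis C replication reporter with no stimulus; test concentration not given here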
[3] = Pseudomonas biofilm growth suppression – PAO1 strain, BacTiter-Glo luminescence, LB-PBS, primary screen (AID 1144); details: P. aeruginosa PAO1 biofilm, 12 h, higher = more signal
[4] = basal CRE-LacZ reporter activity in PC12 – cell-based, unstimulated, primary screen (AID 1145); details: no forskolin, luminescence, 4.5 h, higher = more signal, called active from +8 up or from −8 down
[5] = forskolin-driven CRE-LacZ activity in PC12 – cell-based, CRE-LacZ reporter, forskolin-stimulated, primary screen (AID 1146); details: luminescence, 4.5 h, higher = more signal, called active from +8 up or from −8 down;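 further: PC12 cells with 6xCRE LacZ reporter stimulated by forskolin 10 µM; beta-galactosidase reporter signal reflecting CREB driven transcription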
[6] = biological target: Streptavidin (Streptomyces avidinii) (UniProt P22629); experiment: compounds binding control protein streptavidin – biophysical, small-molecule microarray, 635/667 nm fluorescence, artefact control for SMM compound annotation, primary screen (AID 1147); details: higher = more signal;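 further: signal reflects streptavidin binding to arrayed compounds as a control protein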
Streptavidin (Streptomyces avidinii), sequence (P22629 whole entry, looked up): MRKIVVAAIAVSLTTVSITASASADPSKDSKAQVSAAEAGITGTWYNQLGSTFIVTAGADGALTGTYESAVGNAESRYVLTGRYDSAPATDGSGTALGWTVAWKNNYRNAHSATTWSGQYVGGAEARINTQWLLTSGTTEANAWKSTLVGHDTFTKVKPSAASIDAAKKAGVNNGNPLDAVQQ

[7] = probe aInhba binding on compound microarray – biochemical, small-molecule microarray, 635/667 nm fluorescence, primary screen (AID 1148); details: higher = more signal;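 further: score merges 667nm spot fluorescence with signal-to-noise for antibody binding to printed compounds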
[8] = biological target: Torsin-1A (Homo sapiens) (UniProt O14656); experiment: TOR1A wild-type binding on microarray – cell lysate, small-molecule microarray, lysate, 635/667 nm, primary screen (AID 1149); details: COS7 hTOR1A-WT lysate, 635 nm fluorescence, higher = more signal
Torsin-1A (Homo sapiens), sequence (O14656 whole entry, looked up): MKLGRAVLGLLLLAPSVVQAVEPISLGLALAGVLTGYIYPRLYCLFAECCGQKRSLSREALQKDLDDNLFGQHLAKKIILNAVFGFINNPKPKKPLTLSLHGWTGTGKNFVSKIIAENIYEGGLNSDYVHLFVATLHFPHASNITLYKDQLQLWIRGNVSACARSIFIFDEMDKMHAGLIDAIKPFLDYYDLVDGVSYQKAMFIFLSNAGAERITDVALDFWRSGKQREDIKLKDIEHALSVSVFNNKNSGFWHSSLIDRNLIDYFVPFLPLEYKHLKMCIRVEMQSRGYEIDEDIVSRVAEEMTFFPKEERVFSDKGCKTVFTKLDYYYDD

[9] = biological target: Torsin-1A (Homo sapiens) (UniProt O14656); experiment: torsin A mutant lysate binding on microarrays – cell lysate, small-molecule microarray, COS7 lysate, 635/667 nm fluorescence, primary screen (AID 1150); details: COS7 hTOR1A mutant lysate, 635 nm fluorescence, higher = more signal;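 further: score pools 667 nm emission and signal to noise measuring lysate protein binding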
[10] = tested on: Sonic hedgehog protein (Shh); experiment: Sonic hedgehog microarray binding compounds – biochemical, small-molecule microarray, 635/667 nm fluorescence, primary screen (AID 1151); details: 635 nm fluorescence, higher = more signal;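 further: Shh protein binding to compounds spotted on small-molecule microarray slides; score combines spot fluorescence intensity with signal-to-noise across triplicate slides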
[11] = optical density shifts of acrAB sulA E. coli – strain DRC41, OD650, 48 h, E. coli filamentation inducer project, primary screen (AID 1152); details: higher = more signal, called active from +8 up or from −8 down;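 further: E. coli MC1000 strain DRC41 lacking acrAB efflux pump and sulA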
[12] = probe aLefty1 binding on compound microarray – biochemical, small-molecule microarray, 635/667 nm fluorescence, primary screen (AID 1153); details: higher = more signal;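 further: score merges spot fluorescence with signal-to-noise ratio from the scanned slide images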
[13] = plasmodial surface anion channel blockers, osmotic lysis – cell-based, P. falciparum Indochina, OD700, 1 h, primary screen (AID 1154); details: P. falciparum Indochina infected RBC osmotic lysis, higher = more signal, called active from +8 up or from −8 down
[14] = plasmodial surface anion channel blockers, osmotic lysis – cell-based, P. falciparum Indochina, OD700, 2 h, primary screen (AID 1155);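 further: lysis reports solute entry through the parasite surface anion channel PSAC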; details: P. falciparum Indochina infected erythrocytes, higher = more signal, called active from +8 up or from −8 down
[15] = changes in parasitized red cell lysis, either direction – P. falciparum Indochina, OD700, 3 h, PSAC antagonist project, primary screen (AID 1156); details: P. falciparum-infected erythrocytes, osmotic lysis, higher = more signal, called active from +8 up or from −8 down
[16] = plasmodial surface anion channel blockers, osmotic lysis – cell-based, P. falciparum Indochina, OD700, 18 h, primary screen (AID 1157); details: P. falciparum Indochina infected erythrocytes, osmotic lysis OD700, 18 h; higher = more signal, called active from +8 up or from −8 down
[17] = S6 kinase pathway phospho-S6 level changes – cell-based, A549, cytoblot, luminescence, serum-stimulated, primary screen (AID 1158); details: 5 h, higher = more signal;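 further: serum-stimulated A549 lung adenocarcinoma cells; signal is phosphorylated S6 detected by cytoblot immunostaining with HRP secondary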
[18] = biological target: NADPH oxidase 2 (Homo sapiens) (UniProt P04839); experiment: compounds shifting NOX2 Amplex Red fluorescence – cell-based, HEK293-NOX2, PMA-stimulated, NOX inhibitor project, primary screen (AID 1159); details: 45 min, higher = more signal, called active from +8 up or from −8 down; further: test concentration not given here
NADPH oxidase 2 (Homo sapiens), sequence (P04839 whole entry, looked up): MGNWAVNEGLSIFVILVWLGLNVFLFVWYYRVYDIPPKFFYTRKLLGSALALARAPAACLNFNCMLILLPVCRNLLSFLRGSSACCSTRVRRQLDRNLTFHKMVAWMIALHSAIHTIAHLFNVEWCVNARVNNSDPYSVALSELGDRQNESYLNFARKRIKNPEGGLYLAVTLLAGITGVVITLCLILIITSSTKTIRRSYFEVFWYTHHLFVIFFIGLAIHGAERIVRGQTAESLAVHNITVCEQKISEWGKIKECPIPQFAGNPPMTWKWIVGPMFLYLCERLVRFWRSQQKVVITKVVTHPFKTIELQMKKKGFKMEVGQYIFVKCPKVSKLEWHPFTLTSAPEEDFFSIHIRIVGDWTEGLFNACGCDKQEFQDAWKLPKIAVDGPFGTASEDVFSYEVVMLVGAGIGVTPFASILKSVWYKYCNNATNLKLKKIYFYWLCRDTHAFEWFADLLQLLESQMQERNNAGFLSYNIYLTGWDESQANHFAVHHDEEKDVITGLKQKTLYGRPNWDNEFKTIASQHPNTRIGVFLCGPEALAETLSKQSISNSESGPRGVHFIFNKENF

[19] = biological target: NADPH oxidase 4 (Homo sapiens) (UniProt Q9NPH5); experiment: compounds shifting NOX4 Amplex Red fluorescence – cell-based, HEK293-NOX4, tetracycline-induced, NOX inhibitor project, primary screen (AID 1160); details: HEK293-NOX4, Amplex Red H2O2 fluorescence, 45 min; higher = more signal, called active from +8 up or from −8 down
NADPH oxidase 4 (Homo sapiens), sequence (Q9NPH5 whole entry, looked up): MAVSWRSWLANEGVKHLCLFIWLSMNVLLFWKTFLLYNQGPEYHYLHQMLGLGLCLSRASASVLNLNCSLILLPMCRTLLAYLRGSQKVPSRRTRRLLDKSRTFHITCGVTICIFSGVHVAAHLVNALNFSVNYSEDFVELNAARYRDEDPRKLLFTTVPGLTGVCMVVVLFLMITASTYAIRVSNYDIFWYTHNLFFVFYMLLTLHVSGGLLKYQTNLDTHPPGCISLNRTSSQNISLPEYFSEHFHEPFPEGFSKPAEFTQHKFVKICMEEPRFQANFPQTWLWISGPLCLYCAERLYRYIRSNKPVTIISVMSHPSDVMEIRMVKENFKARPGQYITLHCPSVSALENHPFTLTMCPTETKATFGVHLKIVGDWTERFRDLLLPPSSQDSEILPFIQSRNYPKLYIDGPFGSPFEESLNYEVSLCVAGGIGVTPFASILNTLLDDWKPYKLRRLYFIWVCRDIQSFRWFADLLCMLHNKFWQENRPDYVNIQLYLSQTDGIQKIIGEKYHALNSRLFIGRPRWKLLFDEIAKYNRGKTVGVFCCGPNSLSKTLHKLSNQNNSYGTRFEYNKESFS

[20] = biological target: NADPH oxidase 5 (Homo sapiens) (UniProt Q96PH1); experiment: compounds shifting NOX5 Amplex Red fluorescence – cell-based, HEK293-NOX5, NOX inhibitor project, primary screen (AID 1161); details: HEK293-NOX5, ionomycin, 45 min, higher = more signal
NADPH oxidase 5 (Homo sapiens), sequence (Q96PH1 whole entry, looked up): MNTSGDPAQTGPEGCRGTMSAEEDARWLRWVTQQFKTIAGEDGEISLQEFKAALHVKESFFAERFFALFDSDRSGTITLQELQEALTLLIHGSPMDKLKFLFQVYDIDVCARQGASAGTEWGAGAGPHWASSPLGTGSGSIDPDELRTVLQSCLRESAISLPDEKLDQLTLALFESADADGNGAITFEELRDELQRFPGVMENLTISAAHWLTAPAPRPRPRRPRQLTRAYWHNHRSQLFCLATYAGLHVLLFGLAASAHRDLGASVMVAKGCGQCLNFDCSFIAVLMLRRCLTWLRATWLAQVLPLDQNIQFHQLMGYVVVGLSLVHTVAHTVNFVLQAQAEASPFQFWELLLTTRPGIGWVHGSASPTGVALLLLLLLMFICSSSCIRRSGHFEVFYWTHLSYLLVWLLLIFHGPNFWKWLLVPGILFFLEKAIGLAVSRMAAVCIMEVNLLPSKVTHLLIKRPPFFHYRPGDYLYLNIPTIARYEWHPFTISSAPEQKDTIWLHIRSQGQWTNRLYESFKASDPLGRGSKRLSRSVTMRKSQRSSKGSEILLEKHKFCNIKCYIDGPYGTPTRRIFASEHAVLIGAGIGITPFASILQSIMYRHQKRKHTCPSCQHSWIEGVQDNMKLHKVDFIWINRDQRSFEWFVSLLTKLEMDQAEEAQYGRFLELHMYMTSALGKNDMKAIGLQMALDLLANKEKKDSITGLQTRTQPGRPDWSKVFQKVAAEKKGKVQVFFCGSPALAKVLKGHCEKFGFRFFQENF

| Compound | composite z-score [1] | z-score [2] | z-score [3] | z-score [4] | z-score [5] | composite z-score [6] | composite z-score [7] | composite z-score [8] | composite z-score [9] | composite z-score [10] | z-score [11] | composite z-score [12] | z-score [13] | z-score [14] | z-score [15] | z-score [16] | z-score [17] | z-score [18] | z-score [19] | z-score [20] |
| --- | --- | --- | --- | --- | --- | --- | --- | --- | --- | --- | --- | --- | --- | --- | --- | --- | --- | --- | --- | --- |
| CC1CC/C=C\[C@H]2OC34C=CCN(Cc5ccccc5)C(=O)[C@H]3N(CCCCCCO)C(=O)[C@@H]4C2C(=O)O1 (stereo not given in full) | -0.523 | -0.649 (inactive) | 2.79 (inactive) | 0.329 (inactive) | 0.138 (inactive) | -0.871 | -0.206 | 1.4 | -0.549 | 0.06 | 0.528 (inactive) | 0.0249 | -0.107 (inactive) | 0.179 (inactive) | 0.731 (inactive) | 0.111 (inactive) | 1.98 | 1.71 (inactive) | 0.185 (inactive) | 2.2 |
| COCCOC(=O)N1C(=O)[C@@]2(c3cc(C#Cc4ccc(OC)cc4)ccc31)[C@H](c1ccc(OCCO)cc1)N1[C@H](c3ccccc3)[C@H](c3ccccc3)OC(=O)[C@H]1[C@@H]2C(=O)NC[C@H](O)c1ccccc1 | 0.316 | -1.07 (inactive) | -0.367 (inactive) | -0.463 (inactive) | 0.003 (inactive) | 0.769 | 0.0301 | 0.677 | 0.603 | 1.5 | -0.0906 (inactive) | 0.257 | 4.14 (inactive) | 2.07 (inactive) | 0.0276 (inactive) | 1.24 (inactive) | -0.539 | 1.27 (inactive) | 0.708 (inactive) | 1.11 |
| O=C(NCc1ccc(F)cc1)[C@H]1C[C@H]2C(=O)N3CCC[C@H]3C(=O)N2[C@H]1c1ccc(O)cc1 | -0.216 | -2.87 (inactive) | 0.893 (inactive) | 1.24 (inactive) | -0.677 (inactive) | -1.32 | -0.443 | 0.264 | 0.202 | 0.546 | 1.84 (inactive) | -0.491 | 1.25 (inactive) | -0.989 (inactive) | -3.27 (inactive) | -1.66 (inactive) | 0.505 | -1.35 (inactive) | -0.184 (inactive) | 0.601 |
| CC(C)C(=C=CC[C@H](O)c1ccccc1OCCO)C[C@H](O)COCc1ccccc1 | -0.042 | -2.03 (inactive) | 0.297 (inactive) | 16 (active) | -0.0014 (inactive) | -0.266 | -0.101 | -0.0509 | 1.12 | 0.0553 | -0.188 (inactive) | -0.174 | 13.2 (active) | 2.13 (inactive) | 1.54 (inactive) | 1.21 (inactive) | -0.181 | -1.34 (inactive) | -1.44 (inactive) | -2.38 |
| COCCOC(=O)N1C(=O)[C@@]2(c3cc(C#CCC(C(=O)OC)C(=O)OC)ccc31)[C@H](C(N)=O)[C@H]1C(=O)O[C@H](c3ccccc3)[C@H](c3ccccc3)N1[C@@H]2c1ccc(O)cc1 | 0.449 | -5.41 (inactive) | -1.01 (inactive) | -0.168 (inactive) | -0.339 (inactive) | -0.0413 | -0.0405 | 0.551 | 0.919 | 1.75 | -0.247 (inactive) | 0.0406 | 26.5 (active) | 12.4 (active) | 3.28 (inactive) | 2.53 (inactive) | -0.255 | 1.29 (inactive) | 0.385 (inactive) | 0.73 |
| O=C1NC(=O)C2C1C=CC(C(O)c1ccc([N+](=O)[O-])cc1)N2Nc1ccccn1 (stereo not given) | -0.0851 | 1.06 (inactive) | -0.295 (inactive) | -0.133 (inactive) | -0.728 (inactive) | -0.115 | -0.0059 | 0.419 | -0.306 | -0.371 | -0.55 (inactive) | -0.112 | 0.406 (inactive) | 0.74 (inactive) | 0.067 (inactive) | 0.581 (inactive) | -0.466 | -0.728 (inactive) | -2.61 (inactive) | -1.96 |
| CCCc1cc2c(n1CCc1ccc(Cl)cc1)C(C)C1CN(C(=O)c3ccccc3)C(C)(C(=O)OC)C21 (stereo not given) | 0.689 | -3.68 (inactive) | 0.188 (inactive) | 1.16 (inactive) | 4.57 (inactive) | 1.93 | -0.0736 | -0.103 | 0.947 | -0.264 | -2.41 (inactive) | 0.268 | 2.24 (inactive) | 0.322 (inactive) | 2.8 (inactive) | 0.347 (inactive) | 0.0928 | -2.06 (inactive) | -7.6 (inactive) | -5.16 |
| O=C(O)[C@H](Cc1ccccc1)n1cc(C2(O)CCCCC2)nn1 | 0.0358 | 0.316 (inactive) | 0.552 (inactive) | 0.367 (inactive) | 0.317 (inactive) | -0.338 | -0.0221 | 0.221 | 0.327 | -0.0164 | -0.976 (inactive) | 0.592 | 0.0438 (inactive) | -0.879 (inactive) | -0.472 (inactive) | -0.281 (inactive) | 0.347 | 1.01 (inactive) | 0.715 (inactive) | 0.31 |
